Key:
Assay in all cases: PBM binding z-score (relative to random genomic background probes); higher = stronger binding; sequences stand for … in GC…GCGATTGACAGCGTAGAATGAAGG
[1] = system: FXR:RXRa (NR concentration 270 nM, RXRa partner concentration 90 nM)
Summary of the method: (§1)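 Each nuclear receptor dimer, without ligand, was incubated for 1 h on custom Agilent 4×180K protein-binding microarrays. Binding was detected with antibodies against each partner (one per run), and scanned fluorescence was regression-normalized. The binding z-scores are referenced to random human genomic background probes.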

[2] = system: LXRa:RXRa (NR concentration 270 nM, RXRa partner concentration 90 nM)
Summary of the method: as §1

[3] = system: LXRa homodimer (NR concentration 270 nM)
Summary of the method: as §1

[4] = system: LXRb:RXRa (NR concentration 270 nM, RXRa partner concentration 90 nM)
Summary of the method: as §1

[5] = system: LXRb homodimer (NR concentration 270 nM)
Summary of the method: as §1

[6] = system: PPARa:RXRa (NR concentration 270 nM, RXRa partner concentration 90 nM)
Summary of the method: as §1

[7] = system: PPARg:RXRa (NR concentration 180 nM, RXRa partner concentration 90 nM)
Summary of the method: as §1

[8] = system: PPARg:RXRa 270nM:90nM, anti-RXR (NR concentration 270 nM, RXRa partner concentration 90 nM)
Summary of the method: as §1

[9] = system: PPARg:RXRa 30nM:10nM, anti-RXR (NR concentration 30 nM, RXRa partner concentration 10 nM)
Summary of the method: as §1

[10] = system: PPARg:RXRa 90nM:30nM, anti-RXR (NR concentration 90 nM, RXRa partner concentration 30 nM)
Summary of the method: as §1

[11] = system: PPARg:RXRa DBDmut IVT, anti-RXR (DBD mutation: RXRa K156A/R161A, NR concentration 270 nM, RXRa partner concentration 90 nM)
Summary of the method: as §1

[12] = system: PPARg:RXRa IVT, anti-PPARg (NR concentration 270 nM, RXRa partner concentration 90 nM)
Summary of the method: as §1

[13] = system: PPARg DBDmut:RXRa IVT, anti-PPARg (DBD mutation: PPARg1 K132A/R137A, NR concentration 270 nM, RXRa partner concentration 90 nM)
Summary of the method: as §1

[14] = system: PPARg DBDmut IVT, anti-PPARg (DBD mutation: PPARg1 K132A/R137A, NR concentration 270 nM)
Summary of the method: as §1

[15] = system: PPARg homodimer (NR concentration 180 nM)
Summary of the method: as §1

[16] = system: PXR:RXRa (NR concentration 270 nM, RXRa partner concentration 90 nM)
Summary of the method: as §1

[17] = system: PXR homodimer (NR concentration 270 nM)
Summary of the method: as §1

[18] = system: RARa:RXR (NR concentration 270 nM, RXRa partner concentration 90 nM)
Summary of the method: as §1

[19] = system: RARa homodimer (NR concentration 270 nM)
Summary of the method: as §1

[20] = system: RARb:RXRa (NR concentration 270 nM, RXRa partner concentration 90 nM)
Summary of the method: as §1

Row | Sequence | PBM binding z-score [1] | PBM binding z-score [2] | PBM binding z-score [3] | PBM binding z-score [4] | PBM binding z-score [5] | PBM binding z-score [6] | PBM binding z-score [7] | PBM binding z-score [8] | PBM binding z-score [9] | PBM binding z-score [10] | PBM binding z-score [11] | PBM binding z-score [12] | PBM binding z-score [13] | PBM binding z-score [14] | PBM binding z-score [15] | PBM binding z-score [16] | PBM binding z-score [17] | PBM binding z-score [18] | PBM binding z-score [19] | PBM binding z-score [20]
1 | GCATATAGGTAATACAAGGTAAAAGTCCGATTGT | 1.02 | 0.511 | -0.476 | -0.189 | -0.093 | 0.669 | 1.14 | 0.607 | -0.0355 | 0.325 | 3.98 | 2.51 | 0.397 | 1.1 | 0.166 | 0.0106 | -0.11 | 0.364 | 0.741 | -0.207
2 | TCGTATAGGTAAAAGGTGAAAGTCGGTGTGGTAA | 1.99 | 2.05 | 0.453 | 2.23 | 0.0721 | 4.51 | 6.49 | 7.01 | 6.31 | 7.11 | 3.45 | 3.77 | 0.0937 | 0.179 | 2.3 | 1.96 | 1.02 | 3.01 | 1.25 | 2.08
3 | CCTCGGAGGACAACAGGAGGTCAGAACTGCCAGA | 0.84 | 1.86 | 1.93 | 1.49 | -0.518 | 1.78 | 0.525 | -0.182 | -0.754 | -0.55 | 0.236 | 0.269 | -1.45 | -1.02 | 1.52 | 1.92 | 0.393 | 2.08 | 0.134 | 2.68
4 | CTACCCAGGTGAACAAGGTCGTTGATTACTATTC | 0.858 | 0.806 | 0.13 | 1.4 | -0.485 | 1.99 | 0.957 | 0.672 | 0.076 | 0.194 | 1.84 | 2.27 | 0.299 | -0.0404 | 0.541 | 2.03 | 0.96 | 1.61 | 0.91 | 1.29
5 | CGTCAAAGTTCAAGGTAAGGTAACAGAAAGCAGC | 6.16 | 5.4 | 2.37 | 3.29 | 0.542 | 4.69 | 4.19 | 4.91 | 1.78 | 3.67 | 0.198 | 2.04 | 0.246 | 0.255 | 1.61 | 4.03 | 1.72 | 3.78 | 1.28 | 5.22
6 | TGAATGAGGTTATAAGATCAGGTAACGTTGCAAA | 1.34 | 1.33 | -0.261 | 1.28 | 0.248 | 2.76 | 1.42 | 1.99 | 1.02 | 1.46 | 1.19 | 1.74 | 0.858 | 0.555 | 0.252 | 0.996 | 0.0498 | 1.59 | 0.49 | 1.12
7 | CTCGAAAGTTCGTGCTCAGGTGAGTATACCAAAC | 0.841 | 1 | 0.162 | 1.03 | -0.134 | 1.39 | -0.262 | 0.502 | 0.0705 | 0.433 | -0.18 | 0.443 | -0.211 | 0.0374 | 0.564 | 1.4 | 0.241 | 1.64 | -0.0689 | 2.06
8 | CCTACTGGGCTATCAGGTCATTGATATCAACGTT | 1.15 | 0.988 | 0.914 | 1.16 | -0.189 | 2.01 | 1.45 | 2.47 | 0.664 | 2.01 | 3.17 | 4.19 | 0.0312 | -0.392 | 0.841 | 1.33 | 0.575 | 1.41 | 0.294 | 1.55
9 | CCTACTGGGCCACGAATGGTCATTGATTCAGTGA | -0.465 | -0.465 | -0.579 | -0.606 | -1.07 | 0.398 | 1.18 | 1.19 | -0.142 | 0.398 | 5.35 | 5.07 | -0.0715 | 0.085 | 0.236 | -0.684 | -0.838 | -0.385 | -0.616 | 0.436
10 | TCGAGTAGGTTAGGGGCAGTCAGAATGGCGTCGA | 0.232 | 0.211 | -0.0968 | 0.86 | -0.416 | 1.11 | 0.492 | 1.58 | 0.558 | 1.36 | 2 | 1.49 | -0.663 | -0.988 | 0.763 | 0.184 | 0.227 | 0.265 | -0.345 | 1.08
11 | CCGACTGGGGCTAAGGTTACCATACTCAGTACGA | 0.144 | 0.0677 | -0.428 | 0.815 | -0.943 | 2.71 | 5.47 | 5.55 | 4.41 | 5.78 | 0.598 | 2.11 | -0.549 | -0.925 | 0.343 | 0.473 | -0.328 | 1.12 | -0.0476 | 1.12
12 | AGAACGAGGGCACGCTGAGATGATAGCAGAGTAG | 0.695 | 0.423 | -0.425 | 0.0557 | -0.697 | 2.1 | 2.33 | 1.98 | 0.819 | 1.41 | 4.28 | 3.41 | 0.615 | 0.133 | 0.5 | 0.342 | -0.229 | 0.762 | -0.576 | 2.5
13 | CCTTACGGGTCATGAGGTTATAGCACGACGAGCG | 7.04 | 4.93 | 0.379 | 3.84 | 0.286 | 5.85 | 5.69 | 5.69 | 2.37 | 4.58 | 3.29 | 4.22 | 1.38 | 0.99 | 3.37 | 4.44 | 0.345 | 5.82 | 1.27 | 4.11
14 | CCTACTGAGCCATTCAGAGGTCATTGATCATATG | 2.84 | 4.67 | 6.83 | 3.88 | 1.24 | 3.63 | 0.797 | 1.84 | 0.239 | 1.39 | 0.787 | 1.12 | 0.0537 | 0.233 | 3.19 | 4.96 | 3.63 | 4.44 | 1.71 | 2.87

Reference: the supplement of paper PMC6555819
